From the supplement of paper PMC10646978
± gives the standard deviation.

Tests used:
Details in all cases: modulator concentration 10 µM
[1] = test system: RAW-Dual (murine macrophage reporter line); experiment: NF-kB reporter (SEAP) activity fold change vs agonist alone; higher = enhanced NF-kB activity
Outline: (§1)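 Compound reached 10 μM final in each well by pin transfer, onto RAW-Dual murine macrophage reporter cells seeded at 50 000 per well in 384-well plates. After 1 hour at 37 °C, the cells were stimulated overnight with a PRR agonist. SEAP in the supernatant was read with QUANTI-Blue at 620 nm absorbance for NF-κB, and Lucia luciferase was read with QUANTI-Luc luminescence for IRF. Each signal was turned into fold change against the mean agonist-only control on the same plate, and two replicate plates were averaged with propagated errors.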

[2] = test system: RAW-Dual (murine macrophage reporter line); experiment: IRF reporter (Lucia luciferase) activity fold change vs agonist alone; higher = enhanced IRF activity
Outline: as §1

[3] = test system: RAW-Dual (murine macrophage reporter line); experiment: viability score (confluency relative to resting cells, overnight) (fraction); higher = more viable, active = viable (0.7 or more)
Outline: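 Confluency was the readout: RAW-Dual macrophages were imaged with IncuCyte after an overnight exposure to compound at 10 μM final. IncuCyte software produced two masks over all imaged wells. The viability score expresses confluency against resting cells, and both masks had to exceed 70% of resting cells for a compound to meet the cutoff.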

[4] = agonist: CpG ODN 1826 0.5 ug/mL

SMILES | NF-kB reporter [1, 4] | NF-kB reporter ([1]; agonist: LPS 0.1 ug/mL) | NF-kB reporter ([1]; agonist: MPLA […]) | IRF reporter ([2]; agonist: 3'3'-cGAMP 10 ug/mL) | IRF reporter ([2]; agonist: LPS 0.1 ug/mL) | IRF reporter ([2]; agonist: MPLA […]) | viability score [3]
O=c1oc2ccccc2c(O)c1Cc1c(O)c2ccccc2oc1=O | 1.06 ± 0.089 | 0.972 ± 0.061 | 1.03 ± 0.051 | 1.06 ± 0.12 | 0.916 ± 0.048 | 0.844 ± 0.07 | 0.997 (active)
Br.CCCCn1c(=N)n(CC(=O)OC)c2ccccc21 | 1.13 ± 0.1 | 0.957 ± 0.081 | 1.05 ± 0.059 | 0.955 ± 0.055 | 1 ± 0.055 | 1.15 ± 0.15 | 0.999 (active)
CCC(CNC(=O)Cc1c(F)cccc1Cl)(OC)c1ccccc1 (centres undefined) | 0.854 ± 0.06 | 0.911 ± 0.091 | 1.06 ± 0.062 | 0.955 ± 0.074 | 1.09 ± 0.2 | 1.17 ± 0.37 | 0.825 (active)
O=C(NCCOc1cccc2ccccc12)Nc1cc(F)c(F)cc1Cl | 0.945 ± 0.11 | 1.06 ± 0.14 | 0.854 ± 0.053 | 0.886 ± 0.027 | 1.14 ± 0.17 | 0.878 ± 0.24 | 1.01 (active)
COc1ccc(N(CC(=O)NCCSCc2cccc(Cl)c2)S(C)(=O)=O)cc1Cl | 0.917 ± 0.073 | 0.98 ± 0.065 | 0.831 ± 0.05 | 1.11 ± 0.031 | 1.08 ± 0.12 | 0.974 ± 0.098 | 1 (active)
COc1cc2c(Oc3ccc(NC(=O)C4(C(=O)Nc5ccc(F)cc5)CC4)cc3F)ccnc2cc1OCCCN1CCOCC1 | 0.179 ± 0.0098 | 0.146 ± 0.013 | 0.238 ± 0.011 | 0.0512 ± 0.015 | 0.0684 ± 0.0041 | 0.138 ± 0.025 | 0.136 (inactive)
COc1ccccc1C(=O)Nc1ccc(Nc2ccc(-n3cccn3)nn2)cc1 | 2.27 ± 0.12 | 1.36 ± 0.12 | 1.91 ± 0.092 | 0.334 ± 0.017 | 1.45 ± 0.094 | 1.11 ± 0.1 | 0.721 (active)
Cc1nnc(C)n1N=Cc1ccc(C(F)(F)F)cc1 | 0.898 ± 0.058 | 0.789 ± 0.061 | 0.962 ± 0.038 | 0.957 ± 0.04 | 0.909 ± 0.063 | 0.886 ± 0.093 | 0.996 (active)
O=C1c2cccc3c2[C@H](CCC3)CN1[C@@H]1CN2CCC1CC2 [Prestw-1783] | 0.953 ± 0.06 | 0.913 ± 0.13 | 0.788 ± 0.031 | 0.63 ± 0.024 | 0.824 ± 0.044 | 0.752 ± 0.08 | 0.995 (active)
COc1ccc(OC)c(-c2csc(NC(=O)Cc3ccc(F)cc3)n2)c1 | 0.902 ± 0.097 | 0.944 ± 0.069 | 1.12 ± 0.1 | 1.1 ± 0.078 | 1.2 ± 0.18 | 1.38 ± 0.36 | 0.998 (active)
Cc1ccc(S(=O)(=O)CCSc2cccc(C(=O)Nc3ccccc3)c2)cc1 | 0.992 ± 0.068 | 1.03 ± 0.087 | 0.909 ± 0.1 | 0.808 ± 0.03 | 1.26 ± 0.13 | 1.08 ± 0.098 | 1 (active)
CC(=O)OC(OC(C)=O)c1ccc([N+](=O)[O-])cc1 | 1.16 ± 0.094 | 1.06 ± 0.069 | 1 ± 0.035 | 1 ± 0.17 | 1.09 ± 0.1 | 1.09 ± 0.17 | 1 (active)
